# “And” between values parts separate entries of the source, which are not always exact repeats. Equal entries are not always repeated. Records with an inconclusive call do not appear. A call without a number means that no potency is given here. A number with no mark means an inactive call. The source made the active and inactive calls. Calls follow the shape of the dose curve; as a rule, active = well fitted inhibition curve with a large enough effect; inconclusive = small, poorly fitted or top-dose-only effect; inactive = flat fitted curve, though single readings scatter.
# Assays:
# CRL-7250 = normal cell line; assay: Cytotoxic Profiling of Annotated Libraries Using Quantitative High-Throughput Screening (AID 1296008); conditions: Five cell lines viability, CellTiter-Glo ATP luminescence, 48-72 h; max response: active compounds read low
# In short: (§1)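 Cells exposed to compounds for 48 or 72 hr at 37 degrees Celsius. Viability read as ATP-coupled luminescence with CellTiter-Glo after 10 min at room temperature.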
# HEK293 = assay: as above; conditions: Five cell lines viability, CellTiter-Glo ATP luminescence, 48-72 h; max response: active compounds read low
# In short: as §1
# HaCat [1] = assay: as above; conditions: Five cell lines viability, CellTiter-Glo ATP luminescence, 48-72 h; max response: active compounds read low
# In short: as §1
# KB-3-1 = assay: as above; conditions: Five cell lines viability, CellTiter-Glo ATP luminescence, 48-72 h; max response: active compounds read low
# In short: as §1
# HACAT [2] = assay: qHTS assay to identify novel small-molecules to repurpose for Merkel cell carcinoma treatment (AID 1296009); conditions: MCC and control cell lines, CellTiter-Glo viability, 72 h; at 44.8 µM (top of the series) unless noted
# In short: (§2)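 Cells were treated for 72 hr at 37 degree celsius with compounds in 8- or 11-point dose response. Viability was read by CellTiter-Glo luminescence, normalized to no-cell (cytotoxicity) and DMSO controls.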
# HEK293T = assay: as above; conditions: MCC and control cell lines, CellTiter-Glo viability, 72 h; at 44.8 µM (top of the series)
# In short: as §2
# MCC-13 = assay: as above; conditions: MCC and control cell lines, CellTiter-Glo viability, 72 h; series mostly up to 46 µM
# In short: as §2
# MCC-26 = assay: as above; conditions: MCC and control cell lines, CellTiter-Glo viability, 72 h; series mostly up to 46 µM
# In short: as §2
# MKL-1 = assay: as above; conditions: MCC and control cell lines, CellTiter-Glo viability, 72 h; series mostly up to 46 µM
# In short: as §2
# MKL-2 = assay: as above; conditions: MCC and control cell lines, CellTiter-Glo viability, 72 h; series mostly up to 46 µM
# In short: as §2
# NIH3T3 = assay: Cytotoxic Profiling of Annotated Libraries Using Quantitative High-Throughput Screening (AID 1296008); conditions: Five cell lines viability, CellTiter-Glo ATP luminescence, 48-72 h; max response: active compounds read low
# In short: as §1
# Also: nearly all actives have a fitted effect of over 60% in size.
# Potency is read from the fitted curve at half-maximal effect.
compound,measurement,setting,value
CCCCCCCCCCCC1=C(O)C(=O)C=C(O)C1=O,outcome,CRL-7250,inactive
same,outcome,HEK293,inactive
same,outcome,HaCat [1],inactive
same,outcome,KB-3-1,inactive
same,outcome,HACAT [2],inactive
same,outcome,HEK293T,inactive
same,Potency,MCC-13,inactive
same,Potency,MCC-26,inactive
same,Potency,MKL-1,2.96 µM (active)
COc1cc2nc(-c3ccc(N4CCN(C)CC4)cc3)nc(NCCN3CCOCC3)c2cc1OC,Potency,CRL-7250,1.66 µM (active)
same,Potency,HEK293,5.8 µM (active)
same,Potency,HaCat [1],935 nM (active)
same,Potency,KB-3-1,0.0662 µM (active)
same,Potency,MCC-13,9.35 µM (active)
same,Potency,MCC-26,9.35 µM (active)
same,Potency,MKL-1,0.0235 µM (active)
same,Potency,MKL-2,0.105 µM (active)
O=C(Nc1c(Cl)cncc1Cl)c1ccc(OC(F)F)c(OCC2CC2)c1,max response,CRL-7250,-6.52%
same,max response,HEK293,0.493%
same,outcome,HaCat [1],inactive
same,outcome,KB-3-1,inactive
same,outcome,HACAT [2],inactive
same,Potency,MCC-13,inactive
same,Potency,MCC-26,inactive
same,Potency,MKL-1,inactive
same,Potency,MKL-2,inactive
CC1(C)CCC[C@@]2(C)[C@@H]1CC[C@@]1(C)OC(=O)C[C@H]21,max response,CRL-7250,1.92%
same,max response,HEK293,-1.67%
same,outcome,HaCat [1],inactive
same,max response,KB-3-1,5.91%
same,outcome,HACAT [2],inactive
same,Potency,MCC-13,inactive
same,Potency,MCC-26,inactive
same,Potency,MKL-1,inactive
same,Potency,MKL-2,inactive
CC(=O)Nc1ccc([C@H](C)C(=O)Nc2ncc(C(C)C)s2)cc1,Potency,CRL-7250,2.35 µM (active) and 1.84 µM (active)
same,Potency,HEK293,4.69 µM (active) and 4.11 µM (active)
same,Potency,HaCat [1],10.5 µM (active) and 18.4 µM (active)
same,Potency,KB-3-1,5.17 µM (active)
same,Potency,NIH3T3,8.33 µM (active) and 9.2 µM (active)
same,Potency,MKL-2,9.35 µM (active)
CC(=O)N(C)C1(c2ccccc2)CCN(CCC[C@]2(c3ccc(Cl)c(Cl)c3)CCCN(C(=O)c3ccccc3)C2)CC1,max response,CRL-7250,-7.82%
same,Potency,HEK293,662 nM (active) and 18.4 µM (active)
same,Potency,HaCat [1],2.35 µM (active) and 20.6 µM (active)
same,Potency,KB-3-1,0.372 µM (active)
same,Potency,MCC-13,inactive
same,Potency,MKL-1,inactive
same,Potency,MKL-2,20.9 µM (active)
CN(C[C@@H]1COCCO1)S(=O)(=O)Nc1ccc2ccc3ncc(-c4cnn(C)c4)cc3c(=O)c2c1,Potency,CRL-7250,0.469 µM (active)
same,Potency,HEK293,4.18 µM (active) and 6.51 µM (active)
same,Potency,HaCat [1],10300 nM (active)
same,Potency,KB-3-1,7.43 µM (active)
same,Potency,MCC-13,inactive
same,Potency,MKL-1,inactive
CC(C)(C)NC(=O)Nc1cccc(Nc2ncc(F)c(NC(C)(C)CO)n2)c1,max response,CRL-7250,-1.2% and -11%
same,Potency,HEK293,11.8 µM (active)
same,Potency,HaCat [1],10.5 µM (active) and 16.4 µM (active)
same,Potency,KB-3-1,18.7 µM (active) and 20.6 µM (active)
same,Potency,MCC-13,inactive
same,Potency,MKL-2,inactive
CCNc1cc(NC2CCC(O)CC2)nc(Nc2ccc3c(ccn3Cc3ccccc3)c2)n1 (centres undefined),max response,CRL-7250,1.87%
same,Potency,HEK293,20.9 µM (active)
same,outcome,HaCat [1],inactive
same,outcome,NIH3T3,inactive
same,outcome,HACAT [2],inactive
same,Potency,MCC-13,inactive
same,Potency,MCC-26,inactive
same,Potency,MKL-1,inactive
C=C1C(=O)OC2C=C(C)CCC=C(C)CCC12 (centres undefined),max response,CRL-7250,0.517%
same,outcome,HaCat [1],inactive
same,max response,KB-3-1,2.36%
same,max response,NIH3T3,0.3%
same,outcome,HACAT [2],inactive
same,Potency,MCC-13,inactive
same,Potency,MCC-26,inactive
same,Potency,MKL-1,inactive
NC(=O)c1cccc(-c2cc(Nc3ccc(OC(F)(F)F)cc3)ncn2)c1,max response,CRL-7250,-7.69% and -0.175%
same,outcome,HaCat [1],inactive
same,max response,KB-3-1,-13.5%
same,max response,NIH3T3,0.478% and -10.9%
same,outcome,HACAT [2],inactive
same,Potency,MCC-13,inactive
same,Potency,MCC-26,inactive
same,Potency,MKL-1,inactive
CON=C(C(=O)N[C@@H]1C(=O)N2C(C(=O)OCOC(=O)C(C)(C)C)=C(C=Cc3scnc3C)CS[C@H]12)c1csc(N)n1,outcome,CRL-7250,inactive
same,outcome,HaCat [1],inactive
same,max response,KB-3-1,0.86%
same,outcome,NIH3T3,inactive
same,outcome,HACAT [2],inactive
same,Potency,MCC-13,inactive
same,Potency,MCC-26,inactive
same,Potency,MKL-1,inactive
same,Potency,MKL-2,inactive
CN(C)CCC=C1c2ccccc2COc2ccc(CC(=O)O)cc21,outcome,CRL-7250,inactive
same,outcome,HaCat [1],inactive
same,outcome,KB-3-1,inactive
same,outcome,HACAT [2],inactive
same,Potency,MCC-13,inactive
same,Potency,MCC-26,inactive
same,Potency,MKL-1,inactive
same,Potency,MKL-2,inactive
O=C1C(Cl)=C(NCCN2CCOCC2)C(=O)c2ncccc21,Potency,CRL-7250,9.35 µM (active)
same,Potency,HEK293,13.2 µM (active)
same,Potency,KB-3-1,20.9 µM (active)
same,Potency,NIH3T3,2.64 µM (active)
same,Potency,MCC-13,16.6 µM (active)
same,Potency,MCC-26,8.33 µM (active)
same,Potency,MKL-1,1.32 µM (active)
same,Potency,MKL-2,2.96 µM (active)
CC=CC[C@@H](C)C(=O)[C@H]1C(=O)N[C@@H](C(C)C)C(=O)N(C)CC(=O)N(C)[C@@H](CC(C)C)C(=O)N[C@@H](C(C)C)C(=O)N(C)[C@@H](CC(C)C)C(=O)N[C@@H](C)C(=O)N[C@H](C)C(=O)N(C)[C@@H](CC(C)C)C(=O)N(C)[C@@H](CC(C)C)C(=O)N(C)[C@@H](C(C)C)C(=O)N1C,max response,CRL-7250,-6.35%
same,max response,HaCat [1],-21.7%
same,max response,KB-3-1,-1.28%
same,Potency,MCC-13,inactive
same,Potency,MCC-26,inactive
same,Potency,MKL-1,inactive
same,Potency,MKL-2,inactive
O=C(O)C=Cc1ccc(O)c(O)c1,max response,CRL-7250,-10.7%
same,max response,HaCat [1],-23.4%
same,max response,KB-3-1,6.69%
same,max response,NIH3T3,-24.2%
N[C@@]1(C(=O)O)CS(=O)(=O)[C@H]2[C@H](C(=O)O)[C@H]21,max response,CRL-7250,-30.1%
same,outcome,HaCat [1],inactive
same,max response,KB-3-1,-18.8%
same,max response,NIH3T3,-12.5%
same,outcome,HACAT [2],inactive
same,Potency,MCC-13,inactive
same,Potency,MCC-26,inactive
same,Potency,MKL-1,inactive
same,Potency,MKL-2,inactive

# Source: PubChem BioAssay (NCATS)
